The source of these data is PubChem BioAssay (NCI).

Compounds without any hit were thinned out: in the full panel of roughly 83,000, 20% have a hit.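 96-well plates, one dose, 48 hours. Percent growth reported; active if below 10.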 Unmarked numbers belong to inactive results. The source made the active and inactive calls.

Test systems include RPMI-8226 leukemia; OVCAR-8 ovarian; OVCAR-5 ovarian; OVCAR-4 ovarian; SK-OV-3 ovarian; OVCAR-3 ovarian; HS 578T breast; NCI/ADR-RES ovarian; IGROV1 ovarian; SR leukemia.
What all share (assay): NCI-60 one-dose screen, 48 h (100 = growth as untreated, 0 = no growth, -100 = all killed)
Settings in all cases: 10 µM

Consider `O=C(O)Cc1ccc(O)c(O)c1`, for which the growth in the test with RPMI-8226 leukemia is 92.4%; with OVCAR-8 ovarian, 104%; with OVCAR-5 ovarian, 96.2%; in the test on OVCAR-4 ovarian it was 109%; with SK-OV-3 ovarian, 99.3%; with OVCAR-3 ovarian it was 108%. For the same compound, the growth in the test with HS 578T breast was 90%; in the test on NCI/ADR-RES ovarian, 111%.

As to `COc1cc(-c2nn(-c3cccc(NC(=O)CCNc4ccc(N5CCOCC5)cc4)c3)cc2-c2ccncc2)ccc1Cl`, the growth in the test on RPMI-8226 leukemia is 15.5%; with OVCAR-8 ovarian it was 7.74% (active); with OVCAR-5 ovarian, 49%; with OVCAR-4 ovarian, 26%; in the test on SK-OV-3 ovarian it was 34.7%; with IGROV1 ovarian, 27.3%. Further, the growth with OVCAR-3 ovarian was 14.1%; with HS 578T breast, 29.7%; in the test on NCI/ADR-RES ovarian it was 36%.

Take `COc1cccc(CNc2cccc3cn[nH]c23)c1O`: the growth with RPMI-8226 leukemia was 100%; in the test on OVCAR-8 ovarian it was 96.5%; in the test with OVCAR-5 ovarian, 106%; in the test on OVCAR-4 ovarian it was 80.7%; in the test on SK-OV-3 ovarian it was 101%; in the test on IGROV1 ovarian it was 88.8%. In addition, the growth was 100% in the test on OVCAR-3 ovarian and 105% in the test on NCI/ADR-RES ovarian.

`COc1ccccc1N1CCCSC1=Nc1ccccc1`: the growth in the test on RPMI-8226 leukemia is 43.6%; in the test with OVCAR-8 ovarian, 104%; with OVCAR-5 ovarian it was 93.9%; with OVCAR-4 ovarian, 151%; with SK-OV-3 ovarian, 113%; in the test with OVCAR-3 ovarian it was 94.1%. For the same compound, the growth in the test with HS 578T breast is 117%; in the test with NCI/ADR-RES ovarian, 103%.

For `C=C1CCC2(C#N)[C@H]3[C@H](CC[C@@H]2C)[C@@H](C)C[C@@H](CC(C)(C)NC(=O)CN2CCC2=O)[C@H]13` (some centres not stated), the growth in the test with RPMI-8226 leukemia was -11.3% (active); with OVCAR-8 ovarian, 54.8%; in the test with OVCAR-5 ovarian, 63.5%; in the test on OVCAR-4 ovarian, 62.4%; with SK-OV-3 ovarian it was 89.7%; with IGROV1 ovarian, 28.7%. The results for the growth in the test with OVCAR-3 ovarian, with HS 578T breast and in the test with NCI/ADR-RES ovarian were 65.6%, 74.3% and 59.2%, respectively.

On to `CC1OC2CC(=O)OC2C2=C1C(=O)c1c(O)c3c(c(O)c1C2=O)C1CC(O)C3(O)C(C)O1` (configuration not stated), for which the growth in the test on RPMI-8226 leukemia is -6.28% (active); in the test with OVCAR-8 ovarian, 5.64% (active); with OVCAR-5 ovarian it was -47.3% (active); with OVCAR-4 ovarian, -99.6% (active); with SK-OV-3 ovarian, 8.13% (active); with IGROV1 ovarian, -36.7% (active). Moreover, the growth in the test on OVCAR-3 ovarian was -34.1% (active); with HS 578T breast, -12.3% (active); in the test with NCI/ADR-RES ovarian it was 1.39% (active).

In the case of `COc1ccc2cc(-c3nc4ccccc4s3)c(Cl)nc2c1OC`, the growth with RPMI-8226 leukemia was 101%; with OVCAR-8 ovarian, 103%; with OVCAR-5 ovarian, 105%; in the test with OVCAR-4 ovarian, 94.6%; in the test on SK-OV-3 ovarian, 93.4%; with IGROV1 ovarian, 103%. Also, the growth in the test with OVCAR-3 ovarian is 91.5%; with HS 578T breast, 89.9%; in the test with NCI/ADR-RES ovarian it was 99.8%.

As to `CN(C)CCCSc1ccccc1NC1=C(Cl)C(=O)C(Nc2ccccc2SCCCN(C)C)=C(Cl)C1=O`, the growth in the test with RPMI-8226 leukemia was 45.8%; with OVCAR-8 ovarian it was -26.5% (active); in the test with OVCAR-5 ovarian, 33.4%; with OVCAR-4 ovarian, -95.3% (active); with SK-OV-3 ovarian, 93.6%; in the test with IGROV1 ovarian, -63.5% (active). For the same compound, the figures for the growth in the test on OVCAR-3 ovarian, in the test with HS 578T breast and in the test on NCI/ADR-RES ovarian were -93% (active), 87.1% and 72.4%, respectively.

Take `COc1cc(-c2nn(-c3cccc(NC(=O)CCN4CCN(c5ccccc5)CC4)c3)cc2-c2ccncc2)ccc1Cl`: the growth in the test with RPMI-8226 leukemia was 20.6%; with OVCAR-8 ovarian, 22.6%; with OVCAR-5 ovarian, 47.5%; in the test with OVCAR-4 ovarian, 34%; in the test on SK-OV-3 ovarian, 26.7%; in the test on IGROV1 ovarian it was 32.7%. The growth with OVCAR-3 ovarian is 16.2%; in the test on HS 578T breast, 31.8%; in the test on NCI/ADR-RES ovarian, 21%.

As for `NS(=O)(=O)Oc1ccc(-c2ccc3sccc3c2)cc1`, the growth with RPMI-8226 leukemia is 107%; in the test on OVCAR-8 ovarian it was 102%; in the test with OVCAR-5 ovarian, 88.8%; with OVCAR-4 ovarian, 97.3%; in the test with SK-OV-3 ovarian it was 108%; with IGROV1 ovarian it was 101%. Besides, the results for the growth in the test with OVCAR-3 ovarian, in the test with HS 578T breast and with NCI/ADR-RES ovarian were 106%, 44.6% and 95.3%, respectively.

As to `N#Cc1c(N)nc(-c2cc(F)cc(C(F)(F)F)c2)nc1-c1ccccc1F`, the growth with RPMI-8226 leukemia is 70.9%; with OVCAR-8 ovarian, 35.8%; with OVCAR-5 ovarian it was 61.1%; with OVCAR-4 ovarian, 5.1% (active); with SK-OV-3 ovarian it was 46.6%; with IGROV1 ovarian, 38.6%. Also, the growth in the test on HS 578T breast is 18.4%; in the test with NCI/ADR-RES ovarian it was 49.3%.

Take `COc1cc(C2CC(c3cc(Cl)c(C)cc3O)=NN2c2ccc(S(N)(=O)=O)cc2)cc(OC)c1OC` (configuration not stated): the growth in the test on RPMI-8226 leukemia is 11.9%; with OVCAR-8 ovarian, 34.4%; in the test with OVCAR-5 ovarian it was 19.4%; in the test on OVCAR-4 ovarian it was 33.1%; with SK-OV-3 ovarian it was 14.5%; in the test on IGROV1 ovarian it was 3.35% (active). Further, the growth in the test with OVCAR-3 ovarian is 20.7%; in the test with HS 578T breast it was 30.3%; in the test on NCI/ADR-RES ovarian, 3.9% (active).

Turning to `Cc1cc(CC(C)CC(C)(C)C)n(O)c(=O)c1` (configuration not stated) (tested in a mixture with another compound), the growth with RPMI-8226 leukemia is 39.8%; in the test on OVCAR-8 ovarian it was 20%; with OVCAR-5 ovarian, 41.4%; in the test on OVCAR-4 ovarian, 22.4%; in the test with SK-OV-3 ovarian it was 57.6%; in the test on IGROV1 ovarian, 9.36% (active). Besides, the growth with OVCAR-3 ovarian was 24.2%; in the test on HS 578T breast, 62.8%; in the test with NCI/ADR-RES ovarian, 0.595% (active).

As for `Cc1ccc(C(C)C)c(O)c1NC(=O)OC(C)C`, the growth was 115% in the test on SR leukemia; 95.7% in the test with OVCAR-8 ovarian; 106% with SK-OV-3 ovarian; 104% in the test with OVCAR-3 ovarian; 95.8% in the test with HS 578T breast; 98.3% in the test on NCI/ADR-RES ovarian.

Consider `Cc1ccc(C2NC(=S)N3C(c4ccc(C)cc4)NC(=S)N23)cc1` (configuration not stated), for which the growth in the test on RPMI-8226 leukemia is 6.55% (active); in the test on OVCAR-8 ovarian it was 35.7%; in the test with OVCAR-5 ovarian, 81.6%; in the test with OVCAR-4 ovarian, 117%; with SK-OV-3 ovarian, 49%; in the test with OVCAR-3 ovarian it was -20% (active). Moreover, the growth with HS 578T breast is 26.4%; in the test with NCI/ADR-RES ovarian it was 19%.
